Source: the supplement of paper PMC13380429

System: Vero E6 infected with SARS-CoV-2
Test: inhibition of SARS-CoV-2 cytopathic effect; higher = more antiviral protection, active = above 15
Conditions: 48 h

Measured: inhibition of SARS-CoV-2 cytopathic effect

O=C(O)C[CH2][Ge](=[O])[O][Ge](=[O])[CH2]CC(=O)O [propagermanium]
inactive: 1 nM -0.42% | 8.33 nM 1.44% | 100 nM 3.85% | 833.33 nM -0.73% | 10000 nM -2.33%

O=C(O)COc1cccc(CN(Cc2ccc(-n3cccn3)cc2)S(=O)(=O)c2cccnc2)c1 [taprenepag]
inactive: 1 nM 0.31% | 8.33 nM -1.59% | 100 nM -0.6% | 833.33 nM -0.14% | 10000 nM 0.98%

COc1ccc(NC(=O)c2ccc(-c3ccc(-c4noc(C)n4)cc3C)cc2)cc1OCCN(C)C
inactive: 1 nM -0.44% | 8.33 nM -0.62% | 100 nM -0.42% | 833.33 nM -0.17% | 10000 nM 5.11%

Nc1cccc(-c2cc3c(Oc4cccc(O)c4)ncnc3[nH]2)c1
inactive: 1 nM 4.09% | 8.33 nM 0.18% | 100 nM -2.41% | 833.33 nM -3.87% | 10000 nM -11.4%
